Consider 5 compounds from PubChem BioAssay.

Structures are written as SMILES. Results filed as inconclusive are left out. The source made the active and inactive calls.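 How the source made its calls, unless noted: active means GFP signal, as percent of the solvent control, above the screen mean plus 3 SD, about 149; inconclusive means no reading because the compound's own fluorescence upset strain identification; inactive means the rest.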

As usually defined, the inhibition is the drop in the measured response relative to a control, in per cent.

Experiment [1] can be described thus: yeast TOR pathway RPL19A-GFP modulators, primary screen, cell-based, S. cerevisiae, multiplex flow cytometry (AID 1862; in the data active means percent of DMSO control GFP below about 86%;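 further: lower values mimic rapamycin by blocking the RPL19A rise seen in DMSO cells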). As to conditions: S. cerevisiae RPL19A-GFP strain, flow cytometry fluorescence, 3 h; at 10 µM; stronger effect = lower value. In general terms: A flow cytometer gives signals particle by particle.
The nature of experiment [2]: modulators of MEP2-GFP levels in yeast, primary screen, S. cerevisiae, multiplex flow cytometry (AID 1867;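 active means GFP response, as percent of the DMSO control, above the screen-wide mean plus 3 SD, about 139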;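 further: median GFP channel fluorescence of barcode-gated MEP2-GFP cells measured by flow cytometry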). The note with it: S. cerevisiae MEP2-GFP strain, 3 h, at 10 µM, stronger effect = higher value, 100% means same as DMSO wells.
Experiment [3] can be described thus: modulators of CIT2-GFP expression in yeast, primary screen, S. cerevisiae, GFP fusion, multiplex flow cytometry (AID 1870;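 active means percent response above a set limit, the screen-wide mean plus 3 SD, cut at about 130% in these data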;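 further: barcoded CIT2-GFP strain pooled with four other GFP strains with rapamycin as positive control; median GFP fluorescence per well over plate mean of DMSO wells so 100% = DMSO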). As to conditions: 3 h, at 10 µM, stronger effect = higher value.
Experiment [4] can be described thus: modulators of LAP4-GFP expression in yeast, primary screen, S. cerevisiae, multiplex flow cytometry (AID 1873). As to conditions: 3 h, at 10 µM, stronger effect = higher value.
Experiment [5] in a line: modulators of AGP1-GFP expression in yeast TOR pathway, primary screen, cell-based, multiplex flow cytometry, S. cerevisiae (AID 1887;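 active means GFP signal above the screen-wide mean plus 3 SD, that is over about 124.5% of the solvent control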;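 further: AGP1-GFP fusion strain of S. cerevisiae within a five-strain barcoded multiplex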). The note with it: 3 h, at 10 µM, stronger effect = higher value.
The nature of experiment [6]: inhibitors of CD8+ T cell-vesicle binding, pilot screen, LFA-1/ICAM-1 modulator project, MLPCN validation set, flow cytometry (AID 2523;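 active means response below a set limit, under 55% cells CD8-positive and vesicle-bound, and CD8 cells' 90th-percentile brightness under 279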;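 on vesicle binding response: mean PE anti-B7-1 fluorescence of CD8+ cells relative to row control; 100% = QL9-loaded vesicles with DMSO vehicle in the same plate row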). The note with it: 2C mouse CD8+ T cells, at 7 µM, stronger effect = lower value; double positive events: measured here: CD8+/vesicle+ event percentage.
Experiment [7] addresses Integrin beta-1 (Homo sapiens) + Integrin alpha-4 (Homo sapiens) (UniProt P13612+P05556). The experiment is described as follows: inhibition of HUTS-21 binding to VLA-4, pilot screen, VLA-4 allosteric modulator project, U937 cells, HUTS-21 mAb, flow cytometry, validation set (AID 2674;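 active means inhibition above 50%, about 3 SD of the validation set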;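 further: antibody binding induced by the VLA-4 ligand LDV present at three times its Kd; 0% = LDV ligand with antibody and no compound and 100% = antibody without LDV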). As to conditions: HUTS-21 LIBS mAb binding, at 6.7 µM, stronger effect = higher value, binding induced by LDV ligand.

The nature of experiment [8]: superoxide lowering in aged yeast cells, pilot screen, validation compound set (AID 2706;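 active means superoxide response below 65% of plate, a cut near 3 SD across the whole screen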;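 further: yeast exposed to compound for one week at 30 degrees C before staining; 100% = mean of all compound wells on the same plate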). As to conditions: S. cerevisiae aging, superoxide DHE fluorescence; at 10 µM; stronger effect = lower value.
The target of experiment [9] is Beta-adrenergic receptor kinase 1 (Homo sapiens) (UniProt P25098). The experiment is described as follows: GRK2 binders displacing RNA aptamer, biochemical, validation, human GRK2, bead flow cytometry (AID 488806;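 active means aptamer binding inhibition above 30%, about 3 SD of noise from non-fluorescent compounds; inactive means inhibition at or below 30%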). As to conditions: bead-bound GRK2, FAM-aptamer displacement, at 10 µM, stronger effect = higher value.
Experiment [10] has as its target Beta-2 adrenergic receptor (Homo sapiens) (UniProt P07550). The experiment is described as follows: beta2AR agonists driving receptor internalization, pilot screen, cell-based, FAP fluorogen, flow cytometry, validation set (AID 504459;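 active means percent response above 42, roughly 3 SD of non-fluorescent test compounds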;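 further: agonist-driven loss of surface beta2AR via internalization measured by FAP dye flow cytometry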). As to conditions: Am2.2-beta2AR cells, FAP surface receptor flow cytometry; at 10 µM; stronger effect = higher value.
The target in experiment [11] is AP-2 complex subunit beta (Homo sapiens) (UniProt P63010). The experiment is described as follows: inhibitors of arrestin peptide binding to AP2, pilot screen, biochemical, validation set, GST-AP2 beads, flow cytometry (AID 504541;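 active means inhibition above 54%, about 3 SD of non-fluorescent compounds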;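 further: AP2 carries R879A mutation and is captured from E. coli lysate; bead-bound FITC arrestin peptide fluorescence measuring arrestin peptide binding to AP2; 0% = DMSO wells and 100% = excess unlabeled arrestin peptide control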). The note with it: FITC arrestin peptide, at 10 µM, stronger effect = higher value, AP2 beta2 appendage fragment, R879A mutant.
Experiment [12] is described as follows: yeast V-ATPase proton transport modulators, S. cerevisiae, pHLuorin, HTS validation (AID 504600; in the data active means response above about 15%;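 further: plate controls were DMSO for no effect and reference compound for full effect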). As to conditions: S. cerevisiae pHLuorin cytosolic pH, at 10 µM, stronger effect = higher value.
The subject of experiment [13] is anti-desmoglein-3 scFv antibody binding to human DSG3. Kind of experiment: inhibitors of anti-DSG3 scFv binding to DSG3, pilot screen, biochemical, validation compound set, bead-based, flow cytometry (AID 588368;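 active means binding below the plate cutoff, the plate median minus 3 SD, with a reading above zero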;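 further: signal is the median channel fluorescence of bead-bound GFP antibody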). As to conditions: Protein G beads, DSG3-Fc, scFv-GFP binding, at 10 µM, stronger effect = lower value.
The nature of experiment [14]: inhibitors of fungal efflux pumps CDR1, CDR2, MDR1, pilot screen, validation compound set, multiplex, phenotypic (AID 588506;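 active means efflux inhibition above 0.42, the validation set average plus 4 SD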;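 further: Nile Red retained in cells so higher fluorescence means more efflux inhibition; 0 = negative control wells and 1 = enniatin B 25 µM full block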). As to conditions: S. cerevisiae pump-expressing triplex, Nile Red efflux flow cytometry; at 10 µM; stronger effect = higher value; the pumps come from Candida albicans.
The target of experiment [15] is ATP-binding cassette sub-family B member 6 (Homo sapiens) (UniProt Q9NP58). Kind of experiment: ABCB6 transporter inhibitors, pilot screen, K562-ABCB6 cells, flow cytometry, validation set (AID 588550;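 active means inhibition above the screen-wide mean plus 3 SD, about 51%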;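 further: 0% = DMSO wells and 100% = benzethonium chloride 70 µM positive control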). As to conditions: K562-ABCB6 porphyrin accumulation, 1 h, at 10 µM, stronger effect = higher value.
Experiment [16] is described as follows: promoters of myeloid differentiation in arrested cells, primary screen, cell-based, GFP/MAC1 double positive, flow cytometry, validation set (AID 588685;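 active means differentiation response of at least 50%, scaled between solvent and reference control, from cells with both markers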;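 further: compound exposure lasts four days before antibody staining and flow analysis; 0% = DMSO wells and 100% = 5 µM fulvestrant positive control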). The note with it: ER-HoxA9 marrow cells, stronger effect = higher value, normalized: vehicle 0, fulvestrant 100.

Chain of ATP-binding cassette sub-family B member 6 (Homo sapiens) (Q9NP58 whole entry, looked up): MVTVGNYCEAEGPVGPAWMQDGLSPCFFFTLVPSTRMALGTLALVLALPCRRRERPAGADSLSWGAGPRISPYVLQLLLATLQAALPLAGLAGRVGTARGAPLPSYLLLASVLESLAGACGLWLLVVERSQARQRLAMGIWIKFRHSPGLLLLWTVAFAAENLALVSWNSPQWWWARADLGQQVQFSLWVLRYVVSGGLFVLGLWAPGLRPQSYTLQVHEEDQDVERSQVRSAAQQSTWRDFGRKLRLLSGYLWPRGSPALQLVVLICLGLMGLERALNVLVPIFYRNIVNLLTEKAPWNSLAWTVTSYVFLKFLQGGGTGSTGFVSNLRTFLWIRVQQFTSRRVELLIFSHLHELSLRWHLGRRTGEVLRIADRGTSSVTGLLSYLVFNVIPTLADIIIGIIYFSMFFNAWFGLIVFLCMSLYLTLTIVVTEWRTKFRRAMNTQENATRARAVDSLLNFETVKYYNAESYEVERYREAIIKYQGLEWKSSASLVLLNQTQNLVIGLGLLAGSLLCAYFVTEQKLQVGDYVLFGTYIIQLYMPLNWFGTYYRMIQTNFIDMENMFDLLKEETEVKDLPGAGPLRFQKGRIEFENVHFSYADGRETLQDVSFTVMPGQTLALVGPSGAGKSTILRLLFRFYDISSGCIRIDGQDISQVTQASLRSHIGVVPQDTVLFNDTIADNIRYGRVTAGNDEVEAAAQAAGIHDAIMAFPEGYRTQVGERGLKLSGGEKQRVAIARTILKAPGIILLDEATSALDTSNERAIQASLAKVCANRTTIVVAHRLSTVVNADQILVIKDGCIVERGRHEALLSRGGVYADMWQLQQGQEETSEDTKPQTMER
Chain of Integrin beta-1 (Homo sapiens) + Integrin alpha-4 (Homo sapiens) (P05556 whole entry, looked up): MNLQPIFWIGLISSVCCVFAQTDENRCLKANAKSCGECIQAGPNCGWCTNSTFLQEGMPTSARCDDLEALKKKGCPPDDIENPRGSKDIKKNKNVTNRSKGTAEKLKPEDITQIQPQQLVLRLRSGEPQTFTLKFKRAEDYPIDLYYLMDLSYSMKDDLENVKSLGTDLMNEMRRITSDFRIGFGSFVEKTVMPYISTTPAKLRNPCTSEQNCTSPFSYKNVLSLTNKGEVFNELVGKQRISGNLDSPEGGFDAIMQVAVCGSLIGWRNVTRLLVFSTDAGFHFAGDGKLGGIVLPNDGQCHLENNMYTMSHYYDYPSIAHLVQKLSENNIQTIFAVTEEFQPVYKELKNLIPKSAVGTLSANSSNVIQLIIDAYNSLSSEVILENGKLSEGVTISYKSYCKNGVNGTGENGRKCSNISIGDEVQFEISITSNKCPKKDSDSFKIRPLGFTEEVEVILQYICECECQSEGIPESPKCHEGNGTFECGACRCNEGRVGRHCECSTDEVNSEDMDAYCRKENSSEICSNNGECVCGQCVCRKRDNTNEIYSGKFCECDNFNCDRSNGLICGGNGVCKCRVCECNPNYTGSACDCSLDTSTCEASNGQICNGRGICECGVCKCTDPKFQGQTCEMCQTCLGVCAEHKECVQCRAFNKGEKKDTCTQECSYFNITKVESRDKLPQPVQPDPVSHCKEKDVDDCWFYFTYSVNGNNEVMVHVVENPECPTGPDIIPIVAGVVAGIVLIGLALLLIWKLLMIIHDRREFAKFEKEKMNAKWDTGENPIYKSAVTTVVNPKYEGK
Chain of Integrin beta-1 (Homo sapiens) + Integrin alpha-4 (Homo sapiens) (P13612 whole entry, looked up): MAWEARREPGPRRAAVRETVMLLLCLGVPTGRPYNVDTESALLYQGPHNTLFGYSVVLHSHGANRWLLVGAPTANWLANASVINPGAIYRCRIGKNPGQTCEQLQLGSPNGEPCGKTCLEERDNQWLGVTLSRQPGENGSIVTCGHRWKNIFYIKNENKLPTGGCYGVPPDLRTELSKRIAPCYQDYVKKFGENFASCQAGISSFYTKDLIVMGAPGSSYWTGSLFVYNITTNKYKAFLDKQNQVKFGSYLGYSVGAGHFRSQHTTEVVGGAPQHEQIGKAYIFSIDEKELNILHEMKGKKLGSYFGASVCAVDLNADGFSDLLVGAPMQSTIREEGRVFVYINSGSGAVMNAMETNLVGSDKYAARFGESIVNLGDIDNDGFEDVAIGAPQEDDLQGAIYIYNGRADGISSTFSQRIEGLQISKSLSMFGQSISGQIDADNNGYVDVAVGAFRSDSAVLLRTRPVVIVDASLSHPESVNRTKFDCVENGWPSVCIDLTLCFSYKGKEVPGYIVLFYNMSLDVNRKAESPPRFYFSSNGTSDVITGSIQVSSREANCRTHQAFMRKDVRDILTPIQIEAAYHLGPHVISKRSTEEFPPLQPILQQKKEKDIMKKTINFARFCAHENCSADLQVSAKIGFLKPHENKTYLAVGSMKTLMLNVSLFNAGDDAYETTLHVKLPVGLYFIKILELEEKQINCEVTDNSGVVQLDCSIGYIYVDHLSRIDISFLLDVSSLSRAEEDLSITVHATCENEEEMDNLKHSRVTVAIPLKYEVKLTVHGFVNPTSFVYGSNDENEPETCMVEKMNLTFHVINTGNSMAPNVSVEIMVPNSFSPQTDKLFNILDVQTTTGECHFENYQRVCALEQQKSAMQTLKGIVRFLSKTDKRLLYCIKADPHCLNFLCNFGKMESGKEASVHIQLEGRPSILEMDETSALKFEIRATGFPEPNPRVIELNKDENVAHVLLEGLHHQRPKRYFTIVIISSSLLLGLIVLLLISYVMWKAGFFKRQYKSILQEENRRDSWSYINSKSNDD
Chain of Beta-adrenergic receptor kinase 1 (Homo sapiens) (P25098 whole entry, looked up): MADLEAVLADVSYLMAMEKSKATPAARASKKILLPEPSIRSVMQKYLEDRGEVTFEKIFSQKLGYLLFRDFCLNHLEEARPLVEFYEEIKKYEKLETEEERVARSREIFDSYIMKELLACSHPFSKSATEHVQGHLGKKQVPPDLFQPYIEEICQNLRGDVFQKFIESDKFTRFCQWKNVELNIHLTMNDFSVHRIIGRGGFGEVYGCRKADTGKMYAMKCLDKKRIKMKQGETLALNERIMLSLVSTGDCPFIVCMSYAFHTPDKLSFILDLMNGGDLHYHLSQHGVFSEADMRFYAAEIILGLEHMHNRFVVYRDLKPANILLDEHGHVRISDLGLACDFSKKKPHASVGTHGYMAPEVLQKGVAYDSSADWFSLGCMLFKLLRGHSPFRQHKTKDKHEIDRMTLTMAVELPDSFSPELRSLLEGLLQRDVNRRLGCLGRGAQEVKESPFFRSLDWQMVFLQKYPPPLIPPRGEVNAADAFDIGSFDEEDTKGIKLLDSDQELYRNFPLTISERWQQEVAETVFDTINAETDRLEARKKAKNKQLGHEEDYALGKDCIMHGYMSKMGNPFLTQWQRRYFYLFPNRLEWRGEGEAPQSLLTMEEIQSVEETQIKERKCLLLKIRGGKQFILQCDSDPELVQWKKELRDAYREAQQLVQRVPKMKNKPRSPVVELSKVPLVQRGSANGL
Chain of AP-2 complex subunit beta (Homo sapiens) (P63010 whole entry, looked up, the tested form may be a part, one chain of several): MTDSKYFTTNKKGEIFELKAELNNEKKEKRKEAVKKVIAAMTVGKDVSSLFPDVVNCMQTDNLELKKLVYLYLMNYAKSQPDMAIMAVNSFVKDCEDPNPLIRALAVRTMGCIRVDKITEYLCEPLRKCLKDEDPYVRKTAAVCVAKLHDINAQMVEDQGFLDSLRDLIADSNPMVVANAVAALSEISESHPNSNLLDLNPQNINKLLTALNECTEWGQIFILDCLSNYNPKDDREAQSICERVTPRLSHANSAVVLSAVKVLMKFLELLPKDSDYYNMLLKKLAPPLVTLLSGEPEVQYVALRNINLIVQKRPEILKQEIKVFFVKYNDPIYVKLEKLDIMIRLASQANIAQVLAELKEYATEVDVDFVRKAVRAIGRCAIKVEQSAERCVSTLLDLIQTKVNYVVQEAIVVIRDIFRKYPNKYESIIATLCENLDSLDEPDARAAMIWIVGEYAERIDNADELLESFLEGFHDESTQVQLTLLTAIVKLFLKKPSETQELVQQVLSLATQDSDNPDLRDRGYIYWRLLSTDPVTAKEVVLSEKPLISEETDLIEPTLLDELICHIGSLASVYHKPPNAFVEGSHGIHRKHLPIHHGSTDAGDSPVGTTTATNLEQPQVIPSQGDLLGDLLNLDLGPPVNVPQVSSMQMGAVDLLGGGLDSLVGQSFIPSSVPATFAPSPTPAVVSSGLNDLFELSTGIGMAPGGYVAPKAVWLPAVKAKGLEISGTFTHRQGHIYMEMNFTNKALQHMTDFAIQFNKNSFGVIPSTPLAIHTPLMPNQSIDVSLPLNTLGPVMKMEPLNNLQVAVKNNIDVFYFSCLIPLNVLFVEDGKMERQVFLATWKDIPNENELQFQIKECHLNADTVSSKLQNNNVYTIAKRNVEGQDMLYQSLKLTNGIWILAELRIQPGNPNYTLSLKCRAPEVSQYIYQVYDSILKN
Chain of Beta-2 adrenergic receptor (Homo sapiens) (P07550 whole entry, looked up): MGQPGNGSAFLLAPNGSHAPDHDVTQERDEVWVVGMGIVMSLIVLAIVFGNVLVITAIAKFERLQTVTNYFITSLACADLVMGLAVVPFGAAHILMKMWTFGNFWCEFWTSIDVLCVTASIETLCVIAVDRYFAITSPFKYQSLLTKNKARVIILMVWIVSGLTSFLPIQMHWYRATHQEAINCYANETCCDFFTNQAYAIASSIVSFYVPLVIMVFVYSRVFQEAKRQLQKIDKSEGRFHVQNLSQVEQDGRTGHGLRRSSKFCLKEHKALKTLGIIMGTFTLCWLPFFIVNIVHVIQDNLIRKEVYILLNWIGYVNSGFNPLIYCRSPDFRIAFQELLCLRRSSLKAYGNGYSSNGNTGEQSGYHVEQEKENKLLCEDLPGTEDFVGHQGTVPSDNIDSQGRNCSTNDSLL

With `CC(C)CCNC(=O)[C@H](CC(C)C)NC(=O)[C@H]1O[C@@H]1C(=O)O`, in experiment [1], the percent of DMSO control GFP was 108% (inactive). The GFP response vs DMSO in experiment [2] is 101% (inactive); in experiment [4] it was 93.3% (inactive). For the same compound, the percent response of DMSO control in [3] is 112% (inactive). Also, in experiment [5], the GFP response, % of DMSO was 107% (inactive). In [6], this compound gave a double positive events of 52.8%. Further, in experiment [6], the vesicle binding response is 39.4% (active). Moreover, the inhibition is -4.6% (inactive) in [7], -12.3% (inactive) in experiment [11] and 3% (inactive) in experiment [15]. The superoxide response (% of plate) in [8] is 96.2% (inactive). In addition, the aptamer binding inhibition in experiment [9] was 3% (inactive). The response in experiment [10] was -6.13% (inactive); in experiment [12] it was 1.19% (inactive). In addition, the binding (% of control) in [13] is 98.4% (inactive). Besides, the efflux inhibition (fraction of control) in [14] was 0.08 (inactive). For the same compound, in experiment [16], the differentiation response was -1.71% (inactive).
Turning to `CC[N+](C)(C)c1cccc(O)c1`, the percent of DMSO control GFP in experiment [1] was 103% (inactive). For the same compound, the values for the GFP response vs DMSO in experiment [2] and in [4] were 99.3% (inactive) and 97.3% (inactive), respectively. In [3], the percent response of DMSO control is 112% (inactive). Besides, in experiment [5], the GFP response, % of DMSO is 102% (inactive). In addition, in [6], the double positive events is 57.5%. Also, the vesicle binding response in [6] was 123% (inactive). For the same compound, the inhibition is -0.45% (inactive) in experiment [7], -0.12% (inactive) in [11] and -7% (inactive) in experiment [15]. Moreover, in experiment [8], the superoxide response (% of plate) was 90.1% (inactive). For the same compound, in [9], the aptamer binding inhibition is 56% (active). In addition, the values for the response in [10] and in experiment [12] were -3.94% (inactive) and -0.97% (inactive), respectively. For the same compound, in experiment [13], the binding (% of control) is 103% (inactive). For the same compound, in experiment [14], the efflux inhibition (fraction of control) was -0.17 (inactive). Besides, in [16], the differentiation response was 7.09% (inactive).
Regarding `CCN(CC)CCNC(=O)c1cc(Cl)c(N)cc1OC`, the percent of DMSO control GFP in experiment [1] was 105% (inactive). Moreover, the GFP response vs DMSO is 107% (inactive) in experiment [2] and 92% (inactive) in experiment [4]. For the same compound, the percent response of DMSO control in experiment [3] is 89.6% (inactive). Moreover, the GFP response, % of DMSO in experiment [5] was 99.7% (inactive). Besides, the double positive events in [6] came out at 63.2%. For the same compound, the vesicle binding response in experiment [6] was 204% (inactive). Also, the inhibition in experiment [7] is -28.5% (inactive); in [11], 23.4% (inactive); in experiment [15], -10% (inactive). The superoxide response (% of plate) in experiment [8] was 104% (inactive). For the same compound, the aptamer binding inhibition in experiment [9] was 5% (inactive). The response is 2.1% (inactive) in experiment [10] and -4.6% (inactive) in experiment [12]. Further, the binding (% of control) in [13] was 100% (inactive). In addition, in [14], the efflux inhibition (fraction of control) was -0.1 (inactive). The differentiation response in experiment [16] was 7.09% (inactive).
`Cc1ccc2ncnc(NCCCCCC(=O)O)c2c1`: the percent of DMSO control GFP in experiment [1] is 105% (inactive). The GFP response vs DMSO was 103% (inactive) in experiment [2] and 106% (inactive) in experiment [4]. The percent response of DMSO control in [3] is 105% (inactive). Further, the GFP response, % of DMSO in [5] was 108% (inactive). The same compound had a double positive events in experiment [6] of 64.6%. In [6], the vesicle binding response is 130% (inactive). In addition, the inhibition was 8.29% (inactive) in experiment [7], 13.1% (inactive) in [11] and 4% (inactive) in [15]. For the same compound, the superoxide response (% of plate) in experiment [8] was 114% (inactive). Further, in experiment [9], the aptamer binding inhibition is -1% (inactive). For the same compound, the response is 0.4% (inactive) in experiment [10] and 5.01% (inactive) in experiment [12]. Moreover, the binding (% of control) in [13] was 101% (inactive). Moreover, the efflux inhibition (fraction of control) in experiment [14] was 0.135 (inactive). Moreover, in [16], the differentiation response was -14.8% (inactive).
On to `CCN(CC)CCNC(=O)c1ccc(N)cc1`, for which, in [1], the percent of DMSO control GFP was 99.6% (inactive). In addition, the GFP response vs DMSO in [2] is 106% (inactive); in [4], 89.4% (inactive). Also, in experiment [3], the percent response of DMSO control was 91.9% (inactive). Besides, the GFP response, % of DMSO in experiment [5] was 94.6% (inactive). Also, the double positive events in [6] worked out at 63.2%. Besides, in experiment [6], the vesicle binding response is 1180% (inactive). Further, the inhibition was -6.68% (inactive) in experiment [7], -0.67% (inactive) in [11] and 21% (inactive) in experiment [15]. Further, the superoxide response (% of plate) in experiment [8] was 94.8% (inactive). The aptamer binding inhibition in experiment [9] was -2% (inactive). Besides, the response was -4.02% (inactive) in experiment [10] and 0.99% (inactive) in experiment [12]. Besides, the binding (% of control) in experiment [13] was 94.2% (inactive). Moreover, the efflux inhibition (fraction of control) in experiment [14] is -0.14 (inactive). Also, the differentiation response in [16] was 6.11% (inactive).
